Measurements: PubChem BioAssay AID1508600 (Functional Genomics Laboratory (NCATS/FGL), 2020)
About 3,700 (7%) of roughly 53,000 sequences were called active. The entries come from a sample that favours actives as a whole. Unmarked numbers belong to inactive results.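 How the source made its calls: active means gene knockdowns whose robust z-score for IL-1 alpha signal is at least 2 or at most -2, so actives lie on both sides; inactive means the rest.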

Assay: Components of the Cytosolic LPS Sensing Pathway: Gene Identification via Genome-wide siRNA Screen;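 further: robust z of the log signal after scaling to non-targeting control siRNA wells of the plate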
Conditions: RAW264.7 macrophages, IL-1a HTRF, actives lie on both sides, screened at 100 nM (by protocol), cells primed 5 h with Pam3CSK4 first
Summary of the method: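 Cells (RAW264.7, 1×10^4 per well) were transfected with siRNA at 100 nM and cultured 48h at 37 degrees C. Pam3CSK4 was added for 5 hours; LipidA transfection followed for 24 hour. IL-1a was then measured by HTRF.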

Sequence | z-score
GGGAGUGGCUCCUCAGAAATT against AW549877 | -1.98
GGUCCUCUAAAGAAUAAAGTT against Cela3b | 0.541
GGACCUAUGCAGCACUAAATT against Ppp1r11 | 1.73
CCUAGACUUGAACAAACACTT against Lsm12 | -2.11 (active)
GCCAAAAAAGCUGUCAGUUTT against Nkx2-3 | -1.11
GGGUUUUAGAAUGAAAUACTT against Emc6 | 2.35 (active)
GGCUGAGGCUGUGAAGAAGTT against Igfbp5 | -0.659
GGAAUGUCGAAUUGAUUGUTT against Klrb1b | 0.524
CGUGUCUGAAGGACUACAATT against 1700052K11Rik | 0.0454
GGUGGCCAAACAGGAAAAGTT against Fau | 0.91
CGAGUUAGUUUUUCUGGGCTT against Tctex1d4 | 0.997
GGAAUUAUCUGAGCCUGUGTT against Fam193b | -0.0725
GGAACUAUACCAAAGGCAATT against Cfap65 | -0.198
GGAUAUUUGGAGGACAACCTT against C1s1 | 0.0678
GGACUUAGACAUCCACCUCTT against Llcfc1 | -1.64
GCUAGUUUAAGAGACUUUGTT against Nfatc2ip | 0.234
GGAAGCAAACUUAAAGUGUTT against Ewsr1 | 2.17 (active)
GGGUGUAGCAUUGUCACAGTT against Olfr1133 | 2.32 (active)
GUUUUUCAUACAGUAGUAGTT against Vmn1r27 | 0.42
GCUCUACAUGAAAACACUGTT against Gpat4 | -0.28
CCACCACCAUCUAAAUAUATT against Ckap2l | -1.62
GGUAUUGGGUUCCAUUAUATT against Mcmdc2 | -0.197
GGAAGAAAAAAACUUCGUUTT against Gabrg3 | 0.186

Sequence | z-score
GGCUCUUGGAUAUUUCCGATT against Nop9 | 0.342
GGUUCCAUAGCAGACAAAATT against Mrpl24 | 0.513
GGUUUGAGAAUUUGAAGGUTT against Map2k3os | 0.273
GCUUCAUAUAGACAAAGCCTT against Epo | -0.625
GCUCUUGGUCCGUCUUCAGTT against 6030452D12Rik | -1.76
GCGGGCUUUGCUGAGAUUUTT against Zbtb48 | 0.604
GGGAAUAUUUGGAUAACUUTT against Pak7 | 4.24 (active)
CGCCAAUUCAUCGUUGACUTT against Ccl3 | 0.773
GCACUUUGGGUUUAAGUACTT against Ndrg4 | 3.7 (active)
GGAGCUGUGCGGUCUGUUATT against Mul1 | -0.626
GGUCUCUGUCUCCAAGAAATT against Fam53c | -1.69
GGAGUCUUGGCCCUUUAAUTT against Zcchc12 | -1.09
CCGUUGGAUACUGUAGUUCTT against Gpr152 | 0.023
GCUGGACACGGAAGGUAUATT against Igsf8 | -0.595
GGCAGCAGUUAAUUUACUUTT against Mmp21 | -1.71
GCUAACUUAGAUAUCCAGGTT against Abtb2 | 0.125
GGGAUUCAGAGUCAAGAUUTT against Thpo | -0.275
GGCAUAUUCCGUUUUUAAATT against Pafah1b1 | -1.09
GCCCUUUCAUCAAUAAUGUTT against Slc12a7 | -0.113
GCUCCUUUAGUCCUCACCATT against Mrpl10 | -2.15 (active)
GGUGAAAGAGAAGACUGAATT against Aimp1 | -0.418
GGCCUUAAAAUACCUUUGATT against Srpx | 1.12
GCUCUUUCUAGCCCUUCCCTT against Spry3 | -0.915

Sequence | z-score
GCUGUCAAAUUAACCUGUGTT against Spin2c | -2.31 (active)
GGCCAGAACUUAAAUUUUCTT against Nbr1 | 0.658
GGGAGAGCUGCUGUUUUUCTT against Rxfp3 | 1.46
CGGUAUGAGUAGGAUCUCCTT against Cd83 | -0.577
GUGUUUCCUUGUUAAGAUUTT against Bloc1s4 | -0.841
GCGGCUUUGGCAAUUCUCUTT against Olfr1361 | -1.13
CCACCAGGGAUCGUUAUAATT against Phyh | 2.25 (active)
GCAUACCUAUUCACGUACGTT against Slc7a4 | -0.475
GCUGUAUCAGUCUUUCUAUTT against Cyp27b1 | 0.442
UGUUCCUAGGUCAGCUACUTT against Olfr1200 | -1.54
GGUGCUGAUGGGAGAUAGUTT against 1700010H22Rik | -0.851
GGUAGAGAUGUACAUUUGGTT against Chrdl2 | -1.72
CGCUAUGAGGCAGCUAAUUTT against Psma6 | -2.27 (active)
CCAGAACGCGGAGCAAAUUTT against Sec63 | 2.13 (active)
GGGAAAAAUAUCAGUUAUGTT against Khdrbs1 | 0.465
GCAAAUCCCAUGAACAGCUTT against Nvl | -2.55 (active)
GGUAAAGAUCCAGUGCCGCTT against Tbc1d10c | -1.02
GGUUAUACGCUUAGAUUUATT against Irx5 | 1.77
GGCGAAAUCUGCUAGAGUATT against Tppp3 | 2.3 (active)
GGAAGACUUGGCUACACAATT against Rab40c | -1.04
CCCUGCUGGUUGGUAAUCATT against F830005K03Rik | 0.548
GGCAGGACACCAUAUGGUUTT against Tedc1 | -2.16 (active)
GGAUAACCAACAAGGUUUUTT against Mgst1 | 0.701
